Laboratory results reported in PubChem BioAssay (Tox21).
Inconclusive results are not listed. Values without a mark were called inactive. The call rests on the fitted dose curve; in most records, active means well fitted cell-killing curve with a large enough effect in the repeat runs; inconclusive means weak or mixed curves, or effect the other way; inactive means flat fitted curve, though single readings scatter.

test: qHTS RealTime-Glo MT Cell Viability Assay in HEK293 cells - 40 hour (AID 1224874); conditions: RealTime-Glo luminescence; max response: hits give low values; further: nearly all actives have a fitted effect of over 50% in size
Text: U.S. Tox21 Program National Center for Advancing Translational Sciences [NCATS] NIH Chemical Genomics Center [NCGC] U.S. Environmental Protection Agency [EPA] National Institutes of Environmental Health Sciences [NIEHS] National Toxicology Program [NTP] U.S. Food and Drug Administration [FDA] Tox21 Assay Overview: Measure of cell viability is critical in the cell-base assay. Analysis of cell viability is necessary for the characterization of cell responses to cytotoxic drugs and environmental stress. A RealTime-Glo MT Cell Viability Assay to monitor cell viability in real time of continues cell culture during 40 hours of compound treatment was used to screen Tox21 10K library compounds in Hek293 cells. The RealTime-Glo MT Cell Viability Assay is a nonlytic, homogeneous, bioluminescent method to measure cell viability in real time using a simple, plate-based method. The assay involves adding NanoLuc luciferase and a cell-permeant prosubstrate to cells in culture. Viable cells reduce the proprietary prosubstrate to generate a substrate for NanoLuc luciferase. This substrate diffuses from cells into the surrounding culture medium, where it is rapidly used by the NanoLuc Enzyme to produce a luminescent signal. The signal correlates with the number of viable cells, making the assay well suited for cytotoxicity studies.
Tox21 Assay Protocol Summary: The mixture of Hek293 cell suspension and reagents were dispensed at 600cells/6 ul/well in 1536-well tissue culture treated black solid bottom plates using a Multidrop dispenser. After the assay plates were incubated at a 37 C/5% CO2 incubator for 5 hours, 23 nL of compounds dissolved in DMSO, positive and negative controls was transferred to the assay plate by a pintool work station. The plates were incubated at 37 C for 40 hours. The luminescence intensity were measured at 0h, 8h, 16h, 24h, 32h and 40h time points using ViewLux plate reader during compound treatment.
On the % scale 0 is the no-effect control and ±100 the full control effect.

Compared with `C=CCOCC(O)CS(=O)(=O)O` (stereo not given), `O=S(=O)(O)c1ccccc1O` is higher in max response: -7.7% for the first, 8.61% for the second.

Going from `Cc1nccn1CC1CCc2c(c3ccccc3n2C)C1=O` (stereo not given) to `NS(=O)(=O)c1cc(C2(O)NC(=O)c3ccccc32)ccc1Cl` (stereo not given), the max response rises from -14.4% to 1%.

Compared with `Nc1ncnc2c1ncn2Cc1c(F)cccc1Cl`, `CCOC(=O)Cn1c(=O)sc2cccc(Cl)c21` is higher in max response: -12.1% for the first, -10.9% for the second.

Going from `CCN1CCN(c2cc3c(cc2F)c(=O)c(C(=O)O)cn3C2CC2)CC1` to `Oc1ccc2c(c1)OC[C@@H](N1CCC(O)(c3ccc(F)cc3)CC1)[C@H]2O`, the max response falls from -0.866% to -13.9%.

First: Cc1cc(C)c(NC(=O)CN(CC(=O)O)CC(=O)O)c(C)c1Br
Second: O=C(O)CCNC(=O)c1ccc(N=Nc2ccc(O)c(C(=O)O)c2)cc1
The max response of the first is lower: -1.32% for the first, -0.519% for the second.

First: CC(=O)N[C@@H](CCC(N)=O)C(=O)O
Second: CCCCCN(CCCCC)C(=O)C(CCC(=O)O)NC(=O)c1ccc(Cl)c(Cl)c1 (stereo not given)
The max response of the first is higher: -1.52% for the first, -6.43% for the second.

Going from `CCCCN(CCO)CCO` to `CCCCC=O`, the max response falls from 19% to 2.57%.

Compared with `O=C1C(CCS(=O)c2ccccc2)C(=O)N(c2ccccc2)N1c1ccccc1` (stereo not given), `C(=C(c1ccccc1)c1ccccc1)c1ccccc1` is higher in max response: 1.04% for the first, 7.28% for the second.

First: c1ccc2cnncc2c1
Second: Cc1ccccc1Br
The max response of the first is higher: 12.8% for the first, 5.36% for the second.

First: CC(=O)O[C@H](CC(=O)[O-])C[N+](C)(C)C
Second: CCC(C)OC(=O)N1CCCCC1CCO (stereo not given)
The max response of the first is higher: 4.27% for the first, -15.9% for the second.

Compared with `CC1=CC(C)C(C=O)C(C)C1` (stereo not given), `CC(C)(C)OC(=O)N1C[C@@H](F)C[C@H]1C(=O)O` is lower in max response: 4.71% for the first, 2.11% for the second.

First: c1ccc(SCCSc2ccccc2)cc1
Second: c1ccc(CCCc2ccccn2)cc1
The max response of the first is higher: 6.54% for the first, -0.97% for the second.

First: CO
Second: COc1cc(O)cc(O)c1
The max response of the first is higher: 3.26% for the first, 2.03% for the second.

First: NC(=O)CCCCC1CCSS1 (stereo not given)
Second: CCCCCCOC(=O)c1ccccc1O
The max response of the first is higher: 4.59% for the first, -8.04% for the second.

Going from `O=[N+]([O-])c1ccc(CCO)cc1` to `CCCCNc1ccccc1`, the max response rises from -7.45% to 2.6%.

Going from `CNc1ncnc2nc[nH]c12` to `Nc1[nH]c(=O)ncc1F`, the max response falls from 3.96% to 0.113%.

Going from `COC(=O)[C@H]1[C@H]2C[C@@H]3c4[nH]c5cc(OC)ccc5c4CCN3C[C@H]2C[C@@H](OC(=O)COc2ccc(OC)cc2)[C@@H]1OC` to `O=C(O)Cc1cc(I)c(Oc2cc(I)c(O)c(I)c2)c(I)c1`, the max response falls from 6.2% to 1.65%.

Compared with `C=CCOc1nc(OCC=C)nc(OCC=C)n1`, `O=C(CCOCCOCCOCCOCCC(=O)Nc1c(I)cc(I)c(C(=O)O)c1I)Nc1c(I)cc(I)c(C(=O)O)c1I` is lower in max response: 11.1% for the first, -0.881% for the second.

Compared with `Nc1cc(C(Cl)=C(Cl)Cl)c(S(N)(=O)=O)cc1S(N)(=O)=O`, `COc1cc(C)cc(O)c1` is lower in max response: -0.745% for the first, -14.5% for the second.

Going from `CCCCCCOC(=O)CC(CC(=O)OCCCCCC)(OC(=O)CCC)C(=O)OCCCCCC` to `CCC(C)(C)C1CCC(OC)CC1` (stereo not given), the max response rises from 15.3% to 21.9%.
